High-throughput results (PubChem BioAssay)
Pf Dd2 inh = blocks in vitro growth of P. falciparum Dd2 | P. falciparum Dd2 growth, SYBR Green, 72 h | Potency, µM (highest dose often 28.9 µM), for inactives: top-dose activity, negative = inhibition, actives largely listed as inhibitors | hit rate 4.3% among 120,000 | AID 1347417; active = well fitted inhibition curve with a large enough effect;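 also: plate controls were DMSO vehicle for no effect and reference drug for full effect; nearly all actives have a fitted effect of over 65% in size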
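Infected erythrocytes (Dd2, 0.3% parasitemia, 2.5% hematocrit final) are added to compound in RPMI-1640/Albumax II medium, grown 72 h at 37C in low oxygen, then lysed with saponin/Triton-X containing SYBR Green and read by fluorescence.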
An asterisk follows results filed as active; i = inactive; [ ] = dose if it differs, or a comment. This excerpt belongs to a sample that is enriched for hits. Potency is read from the fitted curve at half-maximal effect.

SMILES | Pf Dd2 inh
CN1CCN(C(=O)[C@@H]2CCC[C@@H](NC3CCC3)CN(C)C(=O)C2)CC1 | 2.3%[44.1 µM]
O=C(N1CCN([S+](=O)([O-])Cc2ccccc2)CC1)N1CC2CC(C1)[C@H]1CCCC(=O)N1C2 (stereo partly specified) | -5.9%
O=C(c1ccc2ncccc2c1)N1CCC2(CC1)Nc1ccccc1NC2=O | 7.8%
O=C(c1ccnc(-c2cncnc2)c1)N1CCCC1 | -9.8%
C=CCN1CCN(C(=O)CCc2nc(C3CCCN3C(=O)NCC)no2)CC1 (stereo unspecified) | -0.7%
CCCN1CCN(CCCNC(=O)Cn2c(-c3cccs3)cc3cc(Cl)ccc32)CC1 | 8.91µM*
CC(=O)N[C@H]1CC[C@]2(C)CC[C@@H](C(C)C(=O)NC3CCCC3)[C@H](O)[C@H]2[C@@H]1C (stereo partly specified) | 0.9%[44.1 µM]
Cn1cccc1CN1CC[C@@H]2C(=O)NCCCCCCN(Cc3ccncc3)[C@@H]2C1 | 6.31µM*
Cc1ccc(NS(=O)(=O)c2ccc3c(c2)NC(=O)CCS3)cc1C | 10µM*
CN1C(=O)[C@@H]2C[C@@H](CN2Cc2ccnc3ccccc23)Oc2ccccc21 | -18.3%[44.1 µM]
Cc1cc(NC(=O)CCS(=O)(=O)c2cc(Br)cc3c2N(C(=O)C2CC2)CC3)ccc1Br | 4.47µM*
Cc1c(Cl)cccc1-n1ncc(C(=O)N2CCN(c3ncccn3)CC2)c1C1CCN(C(=O)OC(C)(C)C)CC1 | i
CC(=O)c1ccc(NC(=O)Cn2c(-n3nc(C)cc3C)nc(C)cc2=O)cc1 | i
CCN1CCN(CCCNC(=O)c2cnn(-c3ccc(C)cc3)c2C2CCN(C(=O)OC(C)(C)C)CC2)CC1 | -3.8%
CN(C)C(=O)c1c(NC(=O)c2ccccc2F)sc2c1CCCC2 | 5.5%
COc1cccc(NC(=O)N(CCC(C)C)C2CCN(C(C)C)CC2)c1 | i
CNC(=O)c1ccc2c(c1)OCCN(c1ccccc1)C2 | i
COc1cccc(NC(=O)NC[C@H]2O[C@H](Cc3cc(-c4ccc(F)cc4)on3)CC[C@@H]2O)c1 | -24.6%
CC(C)c1cnc(C2CCCN(C(=O)OC(C)(C)C)C2)[nH]1 (stereo unspecified) | 11.2µM*
COc1cc(-c2nc(CN3CCSCC3)c(C)o2)ccc1F | -13.1%
COc1cccc(C2=C(C(C)=O)Sc3nnc(C4CCCCC4)n3N2C(C)=O)c1 | 1.26µM*
COc1cccc(S(=O)(=O)N2CCC(Oc3ccc(C(N)=O)cn3)CC2)c1 | -12.8%
Cc1ccccc1NS(=O)(=O)c1ccc2c(c1)NC(=O)CCS2 | -7.9%
CCOC(=O)c1ccc(NC(=O)Nc2cc3c(cc2N2CCCC2)n(C)c(=O)n3C)cc1 | i
CCCCNC(=O)N1CC(C(=O)NCc2ccco2)CC(c2ccc(F)c(C)c2)C1 (stereo unspecified) | i
SMILES | Pf Dd2 inh
O=C(CCc1ccccc1)N1CCC(c2noc(-c3cnccn3)n2)C1 (stereo unspecified) | 12.4%[5.79 µM]
Cc1nc2c(c(-c3ccc(O)cc3)n1)CN(Cc1ccccc1)CC2 | i
Cc1nn(-c2ccc(F)cc2)c(C)c1[C@@H]1C=C[C@@H](NC(=O)NC(C)C)C1 | 8.91µM*
Cc1cc2[nH]c(=O)c(=O)[nH]c2cc1S(=O)(=O)N1CCN(c2ccccc2F)CC1 | 8.8%
OCC1CN(C2CCC2)CC12CCN(Cc1ccc(F)cc1)CC2 (stereo unspecified) | 12.6µM*
O=C1NCCCN1C1CCN(Cc2cccc(C(F)(F)F)c2)CC1 | i
Cc1ccc(C)c(CN2C(=O)c3ccccc3S(=O)c3ccc(C(=O)NCCc4ccc(Cl)cc4)cc32)c1 (stereo unspecified) | 5.01µM*
CCCN(CCC)C(=O)CC1=CSC2=NC(CC)=C(C(=O)OC)C(c3cccc(F)c3)N12 (stereo unspecified) | 2.24µM*
O=C(COc1ccc(F)cc1)NCCc1noc(-c2ccncc2)n1 | -17.0%
CNC(=O)N1C[C@@H](CN(C)C)[C@H](NC(=O)c2cc(C)cc(C)c2)C1 | 3.5%
N#Cc1cccc(NC(=S)N[C@H]2CO[C@H]3[C@@H]2OC[C@@H]3n2nnnc2Oc2cccc(N3CCOCC3)c2)c1 | 8.91µM*
OCC1(Cc2ccccc2Cl)CCN(Cc2cc3ccccc3o2)CC1 | 8.91µM*
O=C(N1CCN(S(=O)(=O)c2cccc(F)c2)CC1)N1CC2CC(C1)[C@H]1CCCC(=O)N1C2 (stereo partly specified) | i
COCCNC(=O)CCCN1C(=O)COc2ccc(C(=O)COc3ccc(Cl)c(C)c3)cc21 | i
CN1C(=O)C2(CCN(C(=O)c3ccccc3)C2)c2ccccc21 (stereo unspecified) | -15.2%[44.1 µM]
CC(C)(C)c1ccc(-c2cc(C[C@H]3CNCC[C@H]3CC(=O)NCc3ccc(F)cc3)no2)cc1 | -2.9%
O=C(CCc1cc(=O)[nH]o1)N[C@H](c1ccccn1)C1CC(O)C1 (stereo partly specified) | -8.9%
O=C(c1cccc(Cl)c1)N1CCC(c2nn(-c3ccc(Cl)cc3)c(=O)[nH]2)CC1 | i
Cc1cccc(-c2nc(Cn3c(=O)cc(-c4ccccc4)c4c(C)nn(C)c43)c(C)o2)c1 | -12.5%
O=C(c1cc(-c2ccc(Cl)cc2)n[nH]1)N1CCN(S(=O)(=O)c2ccc(Br)s2)CC1 | -25.0%
CN(C)c1ccc(C(=O)N2CC[C@@H](CC(=O)O)[C@@H](CCN3C[C@@H]4C[C@H](C3)c3cccc(=O)n3C4)C2)cc1 | -14.5%
O=C1CC(c2ccccc2)N(C(=O)CNC(=O)c2n[nH]c3ccccc23)CCCCCCN1 (stereo unspecified) | 10µM*
O=C(NCC1(COc2ccccc2)C[C@@H](O)[C@@H](O)C1)C1CCOCC1 (stereo partly specified) | 21.9%[44.1 µM]
CCC(C(=O)NCc1cc2c(cc1OC)CCC2)n1cccn1 (stereo unspecified) | -11.2%
COc1ccc(C(=O)N[C@@H]2CCC[C@@H]2C(=O)NCCCOC(C)C)cn1 | 28.8%
SMILES | Pf Dd2 inh
CC(C)c1nc2ccc(C(=O)NCc3ccc(N(C)C)cc3)cc2o1 | 21.9%
COc1ccc(OC2CN(C(=O)c3ccccc3F)C2)cc1 | 13.7%
O=C(NCc1cccnc1)[C@@H]1C[C@@H](O)CN1C1CCN(C(=O)Cc2ccccc2)CC1 | 6.7%
COc1ccc(-c2nc3scc(CCNS(=O)(=O)c4ccccc4F)n3n2)cc1 | -10.8%
CC(C)CNC(=O)C1CCc2ncc(-c3ccsc3)n2C1 (stereo unspecified) | i
CCOc1ccc(C(=O)NC2CCN(c3cc(-c4ccc(OC)cc4)[nH]n3)C2)cc1 (stereo unspecified) | i
NCc1ccccc1-c1ccc(OC(F)(F)F)cc1 | 11.2µM*
O=C(Nc1cccc(Cl)c1)N1CCC(n2cnnc2C2CC2)C1 (stereo unspecified) | 9.9%
O=C([C@@H]1C[C@H](F)CN1S(=O)(=O)c1ccc(F)cc1)N1CCc2ccccc2C1 | -3.3%
O=C(NCCc1ccc(Cl)cc1)C1CCc2nnc(C3CCN(C(=O)C4CC4)CC3)n21 (stereo unspecified) | 58.0%
Cc1ccsc1CN1CCCC2(Cc3ccccc3CNC2=O)C1 (stereo unspecified) | -26.9%
O=C(c1c(OCC2CC2)cc(=O)n2c1CCCCC2)N1CCc2ccccc2C1 | i
CC(=O)Nc1ccc(C(=O)N2CCC3(CC2)N=C(c2ccc(Cl)cc2)NO3)cc1 | -26.9%
CC(C)C[C@@H]1N[C@H](C(=O)O)Cc2cn(CC3CCC3)c3cccc1c23 | i
Fc1ccc(N2CCN(Cc3nnc(-c4ccccc4Cl)o3)CC2)cc1 | 2.4%
O=C(C1CCOCC1)N1CCC2(CN[S+](=O)([O-])c3cnccc3O2)C1 (stereo unspecified) | 30.0%
COc1ccccc1C(=O)N[C@@H]1CN(Cc2ccncc2)C[C@H]1CN(C)C | -20.6%
Cc1cccc(NC(=O)CC2CCCN(c3cnn(C)c(=O)c3)C2)c1 (stereo unspecified) | i
O=C1N[C@H](CCC(=O)N2CCN(CCc3ccccn3)CC2)C(=O)Nc2ccccc21 | 4.9%
